In the library only some 6.5% were active in any assay of this set; here they are far more common.
Autofluor 339: intrinsic fluorescence of library compounds, ex339/em460 – biochemical, MLSMR library, data from DPM-DC assay, artefact control, profiling panel; AID 709; compound autofluorescence, ex339/em460 nm, NADH buffer; active compounds read high; 1 = no-compound wells, NADH background; actives 5.5% (n = 65,000); fluorescence fold increase at 10 µM;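 active means at 10 µM, mean starting fluorescence two-fold or more over control wells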;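 further: signal is the first read of a kinetic run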
A340 absorber: absorbance at 340 nm; fold change at 10 µM; compound absorbance at 340 nm, fold over control; AID 708; 65,000 tested, under 10 active;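 active means at 10 µM dose, initial 340 nm absorbance at least 2 fold that of control wells; inactive means change under 2 fold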;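 further: initial absorbance extrapolated from kinetic A340 decline of NADH oxidation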
DPM-DC inhibit: inhibitors of Streptococcus pneumoniae diphosphomevalonate decarboxylase | purified DPM-DC, PK/LDH coupled NADH fluorescence | calls only at 10 µM | actives 0.49% (n = 65,000) | AID 556;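 active means the 320 compounds with the highest percent inhibition in the single-dose primary screen, excluding strongly autofluorescent ones, cut at about 32% in these data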;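 further: kinetic rate of NADH fluorescence loss reporting ADP formed by the decarboxylase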
NADH coupling: blocks coupling enzymes of NAD/NADH assays; coupled PK/LDH NADH assays, four targets; IC50, µM (highest dose often 10 µM), without a hit: at the top dose inhibition; actives 0.02% (n = 65,000);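 active means single-dose screening hits from any of four coupled enzyme assays that gave an IC50 when retested across doses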;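 further: the DPM-DC format reads NADH fluorescence rather than 340 nm absorbance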
MK inhibit: inhibitors of Streptococcus pneumoniae mevalonate kinase | inhibition, % at 10 µM | purified MK, PK/LDH-coupled NADH absorbance 340 nm | actives 0.48% (n = 65,000);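 active means ranked among the strongest by inhibition in the single 10 µM screen, a fixed top-ranked set picked for dose follow-up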
Spn PMK inh: S. pneumoniae PMK inhibition; purified PMK, PK/LDH-coupled NADH absorbance 340 nm; inhibition, % at 10 µM; actives 0.49% (n = 65,000); AID 539;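 active means top-ranked compounds by inhibition in the single 10 µM screen, taking a fixed number of the strongest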;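 further: 0% = full reaction with DMSO carrier and 100% = background rate without enzyme reaction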
Active calls of the source: *; i = inactive; . = no result given; + = active, no number.

SMILES	Autofluor 339	A340 absorber	DPM-DC inhibit	NADH coupling	MK inhibit	Spn PMK inh
COc1ccccc1-c1c(C)nn2c(NCCN3CCCC3)cc(C)nc12	1.14	1.05	i	2.0%	1.0	5.0
CCOC(=O)N1CCC(NC(=O)Cn2nc(Cc3ccncc3)c3ccccc3c2=O)CC1	1.05	1.02	i	9.0%	10.0	18.0
CC(C)Oc1ccc2c3c(c(=O)oc2c1)CCC3	2.11*	1.09	.	2.0%	0.0	4.0
COCCn1c(COc2cccc(OC)c2)nnc1SCC(=O)N1CCOCC1	1.12	1.02	i	4.0%	0.0	13.0
O=c1cc(NCc2ccco2)[nH]c(=O)n1-c1ccc(Br)cc1	0.99	0.97	i	5.0%	7.0	8.0
CC1(C)CC(=O)C(C=NCC2CCN(C(=O)Nc3ccccc3)CC2)=C(O)C1	1.11	1.05	i	1.0%	2.0	0.0
Cc1ccc(-c2nnn(CC(=O)Nc3cccc4cccnc34)n2)o1	1.11	1.08	i	0.0%	0.0	0.0
Cc1c(C)c2cc(Cl)c(O)c(CN(C)C)c2oc1=O	2.31*	1.14	.	4.0%	8.0	0.0
COc1cccc(NC(=O)Cn2c(SCC(=O)N3CCOCC3)nc3ccccc32)c1	1.09	1.02	i	4.0%	9.0	3.0
CCOC(=O)c1c(C)oc2ccc(O)c(CN(C)C)c12	1	0.99	i	3.0%	1.0	11.0
O=c1c2cc(N3CCOCC3)ccc2[nH]c(=S)n1CCN1CCCC1	2.56*	1.1	i	7.0%	4.0	5.0
Cc1nnc(SCc2cc(=O)[nH]c(N3CCCCC3)n2)s1	1.01	1.01	i	2.0%	0.0	0.0
Cc1cccc(C)c1NC(=O)C1(N2CCN(C(=O)c3ccco3)CC2)CCCCC1	1.04	0.99	i	5.0%	0.0	14.0
CCOc1cccc2cc(-c3nnc(NCc4ccco4)s3)c(=O)oc12	2.19*	1.04	i	1.0%	0.0	2.0
O=C(Nc1ccc(N2CCOCC2)cc1)C1CC1	1.03	0.99	i	2.0%	5.0	0.0
O=C(c1cc2nc(-c3ccco3)cc(C(F)(F)F)n2n1)N1CCN(c2ccccc2)CC1	1.24	1.11	i	2.0%	3.0	1.0
CCN(CC)S(=O)(=O)c1ccc(NC2CCCc3ccccc32)nc1 (stereo not given)	1.04	1.01	i	2.0%	10.0	0.0
Cc1cccc(NC(=O)c2cnc3sccn3c2=O)n1	0.97	1.12	i	8.0%	+	0.0
COc1ccccc1-c1c(C)oc2c(CN3CCN(C)CC3)c(O)ccc2c1=O	2.35*	1.07	.	10.0%	11.0	8.0
CCOC(=O)N1CCN(C(=O)c2cc3c(=O)[nH]c4ccccc4c3s2)CC1	3.74*	1.08	.	13.0%	9.0	17.0
CCCCc1cc(=O)oc2cc(OCC(=O)N(CC)CC)ccc12	2.18*	1.1	.	5.0%	9.0	0.0
Cc1onc(-c2c(Cl)cccc2Cl)c1C(=O)Nc1ccc2c(c1)OCO2	1.12	1.03	i	15.0%	9.0	28.0*
COCC(C)NC(=O)C1CC(c2cccc(Br)c2)=NO1 (stereo not given)	1.06	1	i	7.0%	15.0	6.0
Cc1ccc(N2CN=c3s/c(=C\c4ccccn4)c(=O)n3C2)cc1	1	1.17	i	4.0%	3.0	0.0
O=C(NCc1ccccn1)c1cn(CCc2ccccc2)nn1	1.08	1	i	7.0%	9.0	10.0
SMILES	Autofluor 339	A340 absorber	DPM-DC inhibit	NADH coupling	MK inhibit	Spn PMK inh
O=c1oc2cc(O)ccc2c2c1CCCC2	2.12*	1.11	.	7.0%	9.0	4.0
Cc1cc(NCCOCCO)n2ncc(-c3ccc(Cl)cc3)c2n1	2.56*	1.01	i	15.0%	11.0	9.0
Cc1occc1-c1nnc(SCC(=O)NC(C)(C)C)n1C(C)c1ccccc1 (stereo not given)	1.12	0.98	i	5.0%	5.0	11.0
COC(=O)Cc1c(C)c2ccc(OCC(C)=O)c(C)c2oc1=O	3.79*	1.12	.	7.0%	6.0	8.0
CCOC(=O)c1nc(N)c(C(=O)OCC)[nH]1	2.27*	1.05	.	3.0%	6.0	0.0
CCN1CCN(c2cc(C)c3cc(NC(=O)c4ccc5c(c4)OCO5)ccc3n2)CC1	1.11	1.14	i	3.0%	4.0	3.0
CCc1cc(=O)oc2cc(OCC(=O)N3CCc4ccccc43)ccc12	3.23*	1.02	i	10.0%	2.0	17.0
C=CCNc1ncnc2c1[nH]c1ccccc12	2.49*	1.08	i	11.0%	6.0	8.0
COc1ccc2nc(N3CCC(O)CC3)c(C#N)cc2c1	2.87*	0.99	i	20.0%	10.0	21.0
C=CCn1c(SCCC(=O)O)nc2c1c(=O)n(C)c(=O)n2C	1.1	1.03	i	3.0%	3.0	6.0
Nc1nc(SCC(=O)NCc2ccco2)[nH]c(=O)c1-c1ccccc1	1.12	1.02	i	4.0%	4.0	8.0
COc1ccc(OC)c(NC(=O)c2c(NC(=O)c3ccco3)sc3c2CCC3)c1	2.14*	1.08	i	9.0%	10.0	4.0
OC1CN=C2CCCc3c2n(c2ccc(Cl)cc32)C1 (stereo not given)	3.83*	1.38	.	9.0%	12.0	6.0
O=c1[nH]c(Nc2ccccc2)cc2ccccc12	3.38*	1.01	.	8.0%	2.0	10.0
CCN(CC)CCCN1C(=O)C(=O)/C(=C(/O)c2ccccc2)C1c1ccccn1 (stereo not given)	1.01	1	i	2.0%	0.0	7.0
Cc1ccc2nc(-c3ccccc3)cn2c1	2.94*	1.04	i	8.0%	0.0	12.0
COCCn1cnnc1SCC(=O)c1ccc(S(=O)(=O)N2CCCC2)cc1	1.21	1.01	i	4.0%	0.0	11.0
Cc1cc(NCCCN2CCOCC2)n2nc(C)c(-c3ccccc3)c2n1	1.49	1.04	i	11.0%	10.0	13.0
CN1CCN(CCCNC(=O)c2ccc3c(c2)N(Cc2ccccc2)CCS3)CC1	2.11*	1.08	.	8.0%	0.0	16.0
COC(=O)CNc1nc(-c2ccccc2F)nc2ccccc12	1.11	0.92	i	10.0%	2.0	28.0*
O=C(NCC1CCCO1)c1ccccn1 (stereo not given)	1.19	1	i	6.0%	6.0	12.0
CCc1cc2c(=O)c(-c3nc4ccccc4[nH]3)coc2cc1OC(=O)N1CCOCC1	1.34	1.03	+	5.0%	0.0	6.0
Cc1csc(NC(=O)C2CCC(C)(C(=O)O)C2(C)C)n1 (stereo not given)	1.08	1	i	11.0%	5.0	29.0*
